# Laboratory results reported in the supplement of paper PMC8728848.
# The entries come from a sample that favours the strongest signals as a whole.
# Legend:
# Test in all cases: glycan array binding signal (z-score within array); higher = stronger binding
# Neu5Gc(a2-3)Gal(b1-4)Glc = details: glycan notation: IUPAC condensed, linker removed
# Method in brief: (§1)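 Glycan array data were curated from 3228 arrays in the Consortium for Functional Glycomics database and kept only where the protein sequence was available. Glycan names were converted to IUPAC-condensed notation, and columns mapping to the same glycan were averaged. The binding signal is a within-array Z-score, averaged across arrays of the same protein sequence at different concentrations or buffers and across linkers. Negative Z-scores can be read as non-binding.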
# [1] = system: Neu5Gc(a2-8)Neu5Gc(a2-3)Gal(b1-4)GlcNAc; details: glycan notation: IUPAC condensed, linker removed; mutation: R125K
# Method in brief: as §1
# [2] = system: Neu5Gc(a2-3)Gal(b1-4)[Fuc(a1-3)]GlcNAc; details: glycan notation: IUPAC condensed, linker removed
# Method in brief: as §1
# Neu5Gc(a2-6)GalNAc = details: glycan notation: IUPAC condensed, linker removed
# Method in brief: as §1
# [3] = system: Neu5Gc(b2-6)Gal(b1-4)GlcNAc; details: glycan notation: IUPAC condensed, linker removed
# Method in brief: as §1
# Chain of SRLC (Mus musculus), Q8VIF6 (Q8VIF6 other isoform, or with tags, fused parts or gaps): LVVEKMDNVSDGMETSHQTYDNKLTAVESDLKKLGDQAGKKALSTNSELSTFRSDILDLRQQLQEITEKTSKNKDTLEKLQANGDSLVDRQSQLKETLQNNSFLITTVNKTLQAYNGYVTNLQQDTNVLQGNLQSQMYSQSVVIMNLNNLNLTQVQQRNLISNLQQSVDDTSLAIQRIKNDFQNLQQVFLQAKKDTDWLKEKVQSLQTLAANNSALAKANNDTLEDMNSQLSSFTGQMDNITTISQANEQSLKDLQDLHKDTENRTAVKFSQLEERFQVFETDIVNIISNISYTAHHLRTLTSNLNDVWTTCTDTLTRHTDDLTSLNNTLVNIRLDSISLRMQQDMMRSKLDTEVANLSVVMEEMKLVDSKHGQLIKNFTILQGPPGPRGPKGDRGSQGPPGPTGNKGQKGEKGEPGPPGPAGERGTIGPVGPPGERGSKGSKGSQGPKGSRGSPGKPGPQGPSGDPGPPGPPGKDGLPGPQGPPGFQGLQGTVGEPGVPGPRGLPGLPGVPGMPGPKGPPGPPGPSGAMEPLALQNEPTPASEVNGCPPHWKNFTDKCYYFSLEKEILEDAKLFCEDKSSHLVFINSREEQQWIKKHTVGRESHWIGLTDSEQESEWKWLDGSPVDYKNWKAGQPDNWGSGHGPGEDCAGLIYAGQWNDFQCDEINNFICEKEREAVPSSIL
# Chain of 6RG (Lolium perenne) (chain, as listed by the source): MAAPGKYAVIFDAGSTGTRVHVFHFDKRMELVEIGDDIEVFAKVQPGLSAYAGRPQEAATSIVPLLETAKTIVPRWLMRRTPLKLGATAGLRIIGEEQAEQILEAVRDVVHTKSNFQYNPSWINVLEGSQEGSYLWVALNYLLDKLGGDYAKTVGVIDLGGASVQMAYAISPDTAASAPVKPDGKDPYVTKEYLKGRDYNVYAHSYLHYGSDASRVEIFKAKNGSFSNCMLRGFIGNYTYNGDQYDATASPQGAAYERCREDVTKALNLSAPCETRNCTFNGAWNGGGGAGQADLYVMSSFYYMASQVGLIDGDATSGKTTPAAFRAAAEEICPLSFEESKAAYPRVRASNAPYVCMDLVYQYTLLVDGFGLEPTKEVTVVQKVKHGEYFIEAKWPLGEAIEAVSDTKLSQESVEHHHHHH
# Chain of C3b (Homo sapiens), P01024 (P01024 23-667): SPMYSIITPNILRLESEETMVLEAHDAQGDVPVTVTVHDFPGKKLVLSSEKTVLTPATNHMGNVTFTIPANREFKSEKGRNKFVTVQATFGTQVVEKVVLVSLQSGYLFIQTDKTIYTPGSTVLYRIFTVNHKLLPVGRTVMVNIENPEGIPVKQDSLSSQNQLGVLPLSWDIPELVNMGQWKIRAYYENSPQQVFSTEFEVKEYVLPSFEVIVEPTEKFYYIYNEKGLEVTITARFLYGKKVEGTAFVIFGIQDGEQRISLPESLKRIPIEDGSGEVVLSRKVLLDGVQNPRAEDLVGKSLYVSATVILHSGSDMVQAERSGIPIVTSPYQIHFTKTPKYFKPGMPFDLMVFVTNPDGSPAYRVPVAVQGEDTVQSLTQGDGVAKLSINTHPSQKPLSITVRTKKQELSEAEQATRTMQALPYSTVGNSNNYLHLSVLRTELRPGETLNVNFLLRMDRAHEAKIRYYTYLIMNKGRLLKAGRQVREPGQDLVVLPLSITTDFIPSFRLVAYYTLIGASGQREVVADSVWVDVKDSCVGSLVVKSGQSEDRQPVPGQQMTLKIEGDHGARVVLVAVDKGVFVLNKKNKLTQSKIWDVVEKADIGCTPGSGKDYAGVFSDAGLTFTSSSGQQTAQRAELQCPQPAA
# Chain of Aggrecan (Rattus norvegicus), NP_071526 (chain, as listed by the source): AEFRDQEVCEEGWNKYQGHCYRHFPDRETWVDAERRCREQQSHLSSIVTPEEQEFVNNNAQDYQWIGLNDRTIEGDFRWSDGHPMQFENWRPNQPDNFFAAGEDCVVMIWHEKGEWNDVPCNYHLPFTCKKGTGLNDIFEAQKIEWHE
# Chain of PILRb (Mus musculus), Q2YSF2 (Q2YSF2 entry or part of it): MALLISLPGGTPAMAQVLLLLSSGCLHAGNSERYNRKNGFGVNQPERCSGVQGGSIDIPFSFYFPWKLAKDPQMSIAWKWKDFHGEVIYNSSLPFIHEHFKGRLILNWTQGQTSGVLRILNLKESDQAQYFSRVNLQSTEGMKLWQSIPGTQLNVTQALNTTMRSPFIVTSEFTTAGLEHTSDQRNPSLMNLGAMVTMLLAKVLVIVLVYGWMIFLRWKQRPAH
substance,measurement,setting,value
"SRLC (Mus musculus), Q8VIF6",glycan array binding signal (z-score),Neu5Gc(a2-3)Gal(b1-4)Glc,-0.188
"Siglec-8 (Homo sapiens), Q9NYZ4",glycan array binding signal (z-score),Neu5Gc(a2-3)Gal(b1-4)Glc,-0.088
same,glycan array binding signal (z-score),[1],-0.526
"Aggrecan (Rattus norvegicus), NP_071526",glycan array binding signal (z-score),[2],-0.152
"C3b (Homo sapiens), P01024",glycan array binding signal (z-score),Neu5Gc(a2-6)GalNAc,-0.982
6RG (Lolium perenne),glycan array binding signal (z-score),Neu5Gc(a2-6)GalNAc,-0.128
"PILRb (Mus musculus), Q2YSF2",glycan array binding signal (z-score),[3],-0.093
